Measured values from PubChem BioAssay AID1851 (National Center for Advancing Translational Sciences (NCATS), 2009).
Several values for one entry are separate records, joined by “and”; a condition that tells them apart may be missing. Equal entries are not always repeated. The whole screen tested about 16,000 compounds, of which about 5,700 (36%) were called active. Inconclusive results (about 24%) are left out. Some of the results follow. Values without a mark were called inactive. The call rests on the fitted dose curve; in most records, active means well fitted curve in the direction sought with a large enough effect; inconclusive means small, poorly fitted or top-dose-only effect, or effect the other way; inactive means no such curve, though single readings can be large or run the other way.

target: Cytochrome P450 1A2 (Homo sapiens) (UniProt P05177); assay: Cytochrome panel assay with activity outcomes; details: recombinant CYP, pro-luciferin dealkylation, luminescence, p450-cyp1a2; series mostly up to 57.1 µM; activity, negative = inhibition: at the top concentration
Sequence (P05177 whole entry, looked up): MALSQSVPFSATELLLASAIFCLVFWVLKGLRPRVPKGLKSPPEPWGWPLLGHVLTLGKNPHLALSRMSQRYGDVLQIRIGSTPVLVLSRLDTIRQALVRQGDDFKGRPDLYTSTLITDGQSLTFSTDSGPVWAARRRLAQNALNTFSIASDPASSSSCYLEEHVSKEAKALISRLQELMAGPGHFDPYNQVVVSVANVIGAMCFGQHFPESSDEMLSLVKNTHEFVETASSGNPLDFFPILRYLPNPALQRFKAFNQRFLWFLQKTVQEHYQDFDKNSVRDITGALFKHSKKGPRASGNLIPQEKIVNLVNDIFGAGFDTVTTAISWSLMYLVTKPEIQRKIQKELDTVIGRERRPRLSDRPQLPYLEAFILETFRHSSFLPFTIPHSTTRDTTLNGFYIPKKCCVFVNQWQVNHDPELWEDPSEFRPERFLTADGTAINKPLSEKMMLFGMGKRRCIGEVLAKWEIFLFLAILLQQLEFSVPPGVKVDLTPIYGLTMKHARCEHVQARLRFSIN
On the % scale 0 is the no-effect control and ±100 the full control effect.

SMILES	activity, negative = inhibition	AC50
CCN(CC)S(=O)(=O)c1cccc2c(N(C)C)cccc12		7080 nM (active)
COc1ccc(S(=O)(=O)N2CC3C4C=CC(C4)C3C2)cc1 (centres undefined)	-14%	
Cc1c(C(=O)Nc2nccs2)sc2nc(-c3cccs3)cc(C(F)(F)F)c12		1580 nM (active)
CCc1ccccc1NC(=O)c1ccc(F)c(S(=O)(=O)N2CCC(C(N)=O)CC2)c1	1.23%	
c1ccc(NCCSc2nc3ccccc3s2)cc1		501 nM (active)
CCN(CC)CCNC(=O)c1ccc(Cl)c(S(=O)(=O)Nc2ccccc2OC)c1		inactive
CC(C)(C)OC(=O)COc1cc(OCC(=O)OC(C)(C)C)c2c(=O)cc(-c3ccccc3)oc2c1	-27.5%	
Cc1ccccc1CS(=O)(=O)Cc1ccc(C(=O)NCc2cccnc2)o1		10000 nM (active)
Cn1c(=O)n2n(c1=O)[C@H]1[C@H](O)[C@H]3O[C@H]3C(=O)[C@H]1CC2	-12.9% [at 11.4 µM]	
Cc1ccccc1/C=C1\OC(=O)c2ccccc21		1260 nM (active)
CSc1ccc(Cl)c(C(=O)NCCOc2cc(C)ccc2C(C)C)c1		2240 nM (active)
COc1cccc(NC(=O)c2oc3ccccc3c2NC(C)=O)c1		2510 nM (active)
O=c1cc(CN2CCN(c3ccc(F)cc3)CC2)c2cc3c(cc2o1)CCCC3		inactive
C(=C1/CCCC2=C1Nc1ncnn1C2c1ccccc1)/c1ccccc1 (centres undefined)		10000 nM (active)
CCCC[C@@H]1C[C@H]1C(NC(=O)c1ccco1)c1ccc(-c2ccccc2)cc1 (some centres undefined)		5010 nM (active)
O=C1c2ccccc2C(=O)N1CCCCN(C(=O)c1ccc([N+](=O)[O-])cc1)c1ccc(Cl)cc1	-16.4%	
CCC(C)NCc1ccc(C(=O)OC)o1 (centres undefined)	-12.7%	
CCOc1ccccc1/C=C(\C#N)C(N)=O		2000 nM (active)
O=C(CC1CCCC1)Nc1ccc2c(c1)CCC2		15800 nM (active)
CON(C)C(=O)c1nnc2c3ccccc3n(S(=O)(=O)c3ccc(C)cc3)c2n1	-0.532% [at 11.4 µM] and -0.966% [at 11.4 µM]	
N[C@H](C(=O)O)[C@@H](O)c1cnc[nH]1	-2.61% [at 11.4 µM]	
O=S(=O)(c1ccccc1)N1CN2CN(C1)CN(S(=O)(=O)c1ccccc1)C2	-14.9% [at 11.4 µM]	
Cc1cccc(N2CCN(CC(=O)Nc3ccc(-n4cnnn4)cc3)CC2)c1C	1.94%	
O=C(c1ccc(Cl)cc1)N1CCN(C(=O)c2ccco2)CC1	4.7%	

SMILES	activity, negative = inhibition	AC50
CCOC(=O)c1cc(C#N)c(Oc2ccccc2OC)nc1-c1ccccc1		708 nM (active)
COc1ncc2nc(-c3cc(F)cc(F)c3)c(=O)n(C[C@H]3CCCO3)c2n1		3160 nM (active)
CCCC(=O)N1c2ccccc2C(N(C(C)=O)c2ccccc2)CC1C (centres undefined)	-9.48%	
COc1ccc(OCCNS(=O)(=O)c2ccc3oc4ccccc4c3c2)cc1		2820 nM (active)
Cc1nc2cnc(N3CCOCC3)nc2n(C)c1=O		6310 nM (active)
CCOC(=O)c1[nH]c(C)c(C)c1C		501 nM (active)
CCCn1nnc(NC(=O)c2ccc(-c3cccc(Cl)c3)o2)n1		1580 nM (active)
O=C(N/N=C/c1ccc([N+](=O)[O-])s1)c1ccccc1Br		15800 nM (active)
CCOC(=O)C1CN(S(=O)(=O)c2cccc(C(F)(F)F)c2)c2cc(CC(=O)OC)ccc2O1 (centres undefined)	3.52%	
CS(=O)(=O)N1CCC2(CCN(Cc3ccncc3)CC2)CC1	7%	
CC(=O)n1nc(-c2ccco2)nc1N		10000 nM (active)
Cc1cc(C)nc(Nc2n[nH]c(COc3cccc4ccccc34)n2)n1		15800 nM (active)
COCCNc1ncnc2ccc(-c3ccc(C(=O)N(C)C)cc3)cc12	-19.4%	
CC(C)C(=O)Nc1ccc(NC(=O)c2cccnc2)cn1	-6.09%	
O=C(CP(=O)(c1ccccc1)c1ccccc1)Nn1cnnc1	-30%	
CC1Cc2ccccc2N1C(=O)Cn1cc([N+](=O)[O-])cn1 (centres undefined)	-18.3%	
CCOC(=O)CNc1c(-c2ccccc2)nc2ccc(Cl)cn12		1580 nM (active)
CCOC(=O)c1ccc(NC(=O)C2CCCO2)cc1 (centres undefined)		2510 nM (active)
Cc1cccc(CNc2nc(-c3ccccc3CN(C)C)nc3ccccc23)c1		3160 nM (active)
CCC(=O)N1CCN(c2ccc(NC(=O)c3cccs3)cc2)CC1	-9.21%	
O=C(NCc1ccccc1)c1ccc2c(c1)C(=O)N(CC1CCCO1)C2=O (centres undefined)	-10.7%	
CCCC(=O)Nc1cc(-c2cn3cccnc3n2)ccc1OC		100 nM (active)
Cn1c(=O)c2c(nc(NCCNc3nc4c(c(=O)n(C)c(=O)n4C)n3C)n2C)n(C)c1=O	-0.53% [at 11.4 µM]	
CCOC(=O)N1CCN(S(=O)(=O)Cc2ccccc2)CC1	-29.3%	

SMILES	activity, negative = inhibition	AC50
COc1ccc(/C=N\NC(=O)C2C(=O)NCC2c2ccccc2)cc1O (centres undefined)	-28.2%	
N#C/C(=C\c1ccc(Oc2ccc(C(F)(F)F)cc2[N+](=O)[O-])cc1)c1nc2ccccc2[nH]1	-26.8%	
Cc1ccc(C(=O)N/N=C\c2cccn2C)cn1		12600 nM (active)
COc1cccc(/C(O)=C2/C(=O)C(=O)N(c3ccccn3)C2c2ccc(OC)c(OC)c2)c1 (centres undefined)	12%	
N/C(=N\OC(=O)Cc1ccc(-c2ccccc2)cc1)c1cccc([N+](=O)[O-])c1		14100 nM (active)
NS(=O)(=O)c1ccc(N=Nc2nc3[nH]c(=O)[nH]c(=O)c3[nH]2)cc1	-13.4% [at 11.4 µM]	
COc1ccc(C2C(C(=O)c3ccco3)=C(O)C(=O)N2Cc2cccnc2)cc1OC (centres undefined)	6.62%	
N#Cc1c(-c2ccccc2)cc(C2CC2)nc1SCC(=O)c1cccs1		562 nM (active)
O=C(NCCCn1ccnc1)c1ccc(Br)c(S(=O)(=O)N2CCOCC2)c1		1780 nM (active)
COc1cc2c(CCNC(C)=O)c[nH]c2cc1Cl		126 nM (active)
CC(C)=NOCc1ccc(-c2cc(-c3ccccc3)no2)cc1	-4.03% [at 11.4 µM]	
COc1ncc2nc(-c3cccs3)c(=O)n(CCc3ccccc3)c2n1		1260 nM (active)
Cc1ccc(/C=N/n2c(COc3ccccc3)n[nH]c2=S)s1		501 nM (active)
O=C(O)Cc1ccc(NC(=O)C2CCCCC2C(=O)O)cc1 (centres undefined)	-4.46%	
CCCNC(=O)CC(NS(=O)(=O)c1ccc(Cl)cc1)c1ccco1 (centres undefined)	-15.2%	
COc1ccc(CNC(=O)/C=C/c2ccc(OCCCF)cc2)cc1	-5.44%	
CCn1c2ccccc2c2cc(NC(=O)CSc3nnc(-c4ccc(OC)c(OC)c4)n3N)ccc21		7080 nM (active)
OCCN1CCN(c2nc(N3CCCCC3)nc(N3CCCCC3)n2)CC1	-14.8%	
O=C(CCNS(=O)(=O)c1cccs1)N1CCc2ccccc2C1		15800 nM (active)
COc1ccc2[nH]cc(CCNc3cc(-c4ccccc4OC)ncn3)c2c1		1580 nM (active)
N#C[C@@H](N=Nc1ccccc1C(=O)O)C(N)=O	-8.23% [at 11.4 µM]	
O=C(Nc1ccc(-c2nc3ccccc3o2)cc1)c1ccc(N2CCOCC2)c([N+](=O)[O-])c1	-22.7%	
NCCNC(=S)S	-13.2% [at 2.29 µM]	
Brc1[nH]nc2ccccc12		1580 nM (active)

SMILES	activity, negative = inhibition	AC50
Cc1nc2cnc(N3CCOCC3)nc2n(CCC#N)c1=O		12600 nM (active)
Cc1cccc(NC(=S)NC(=O)c2cc(-c3ccccc3)nc3ccccc23)c1		8910 nM (active)
CC(=O)c1c(C)nc(-c2ccccc2)n1O		15800 nM (active)
COc1ccccc1-c1nc(NCc2ccccc2)c2ccccc2n1		398 nM (active)
CC1(C)[C@@H]2CC[C@@](C)(C2)[C@H]1OC(=O)c1ccccc1C(=O)O	2.82% [at 11.4 µM]	
C/C(CCN1CCCc2nc(C)c(C)cc21)=N\O[C@@H](C)CN1CCCCc2nc(C)c(C)cc21	2.64% [at 11.4 µM]	
Nc1nc(Cl)nc2c1ncn2[C@@H]1O[C@@H](CO)[C@@H](O)[C@H]1O	-12.9%	
CCC(=O)NNc1cc(=O)c2c(=O)n(C)c(=O)n(C)c2[nH]1		2820 nM (active)
NS(=O)(=O)c1ccc(NCc2nc3ccccc3[nH]2)cc1	-18.8% [at 2.29 µM]	
O=C1Nc2ccccc2C(O)(C(=O)NCc2ccc3c(c2)OCO3)N1c1ccc(Cl)c(Cl)c1 (centres undefined)	25%	
CCc1c2c(nc3cccc(OC)c13)OC(CC)C2 (centres undefined)		2000 nM (active)
CNC(=O)/C(C#N)=c1\s/c(=C/C(=O)OC)c(=O)n1-c1ccccc1	-4.92%	
C=CCNc1nc(Cl)nc(Nc2ccc(OC)cc2)n1		2510 nM (active)
FC(F)(F)c1cc(-c2ccco2)nc(NCc2cccs2)n1		158 nM (active)
Cn1cccc1C(=O)C(=O)Nc1cccc(Cl)c1Cl		17800 nM (active)
CCCC[C@@H]1C[C@H]1C(NC(=O)c1cccs1)c1ccc(Cl)cc1 (some centres undefined)		1000 nM (active)
CO[C@H]1COC(=O)[C@@H](CCSC)NC(=O)C/C=C\[C@@H](C)[C@H](OC)COC(=O)[C@@H](OCc2ccccc2)/C=C\[C@@H]1C	-4.15% [at 11.4 µM]	
CC[C@H]1C2=C3C(CC[C@H]4C(OCc5ccc(F)cc5C(F)(F)F)OC[C@](C)([C@@H]34)N(C(=O)OC(C)(C)C)C2)C2COC(=O)OCC21 (some centres undefined)	-14.8%	
Cc1ccc(N(C(=O)c2csnn2)C(C(=O)NC(C)(C)C)c2cccs2)cc1 (centres undefined)	1.9%	
C[C@@]12CC(=O)[C@@H]3[C@@H](CCC4=CC(=O)CC[C@]43C)[C@@H]1CC=C2CC(=O)O	-17% [at 11.4 µM]	
O=C(O)[C@@H]1[C@@H](C(=O)NCc2ccncc2)[C@@H]2C=C[C@@H]1O2		5010 nM (active)
COc1ccccc1-c1nc(NCc2cccs2)c2ccccc2n1		631 nM (active)
